Compound activity: PubChem BioAssay, several laboratories
LEDGF integ inh: blocks HIV-1 LEDGF/p75-dependent DNA integration. AID 743269. TR-FRET IN-LEDGF/p75 DNA integration, Eu/Cy5. inhibition, % at 3.7 µM. 370,000 tested, 0.64% active;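 active = inhibition above the screen-wide mean plus 3 SD, cut at about 13% in these data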;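 also: signal is the Cy5 over europium emission ratio at 671 and 618 nm; 0% = plate median of compound wells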
DNMT1 block: blocks human DNA methyltransferase DNMT1 | DNMT1 molecular beacon, Hinp1I cleavage, fluorescence | 360,000 tested, 0.83% active | P26358 | inhibition (reported as % activation of signal), % at 10 µM | AID 588458; in the data active = inhibition above about 50%
rCAG binder: molecules binding r(CAG) RNA repeats | 370,000 tested, 1.3% active | AID 651821 | r(CAG) RNA repeat, TO-PRO-1 dye displacement fluorescence | inhibition, % at 3 µM;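 active = inhibition above the plate cutoff, the mean of all test compounds on that plate plus 3 SD, cut at about 35% in these data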;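 also: 0% = DMSO alone and 100% = 100 µM mitoxantrone as full dye displacement; higher means more dye released from RNA so lower well fluorescence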
UHRF1 MBD2 ctr: blocks human UHRF1 binding to methylated DNA. UHRF1 binding to methylated oligo, TR-FRET. inhibition, % at 4.4 µM. 370,000 tested, 0.75% active. AID 687016; in the data active = inhibition above about 21%;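 also: UHRF1 SRA domain binding a hemimethylated CpG hairpin DNA probe; 0% = median of test compound wells and 100% = reference inhibitor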
Target sequence (Q96T88 whole entry, looked up, the tested form may be a part): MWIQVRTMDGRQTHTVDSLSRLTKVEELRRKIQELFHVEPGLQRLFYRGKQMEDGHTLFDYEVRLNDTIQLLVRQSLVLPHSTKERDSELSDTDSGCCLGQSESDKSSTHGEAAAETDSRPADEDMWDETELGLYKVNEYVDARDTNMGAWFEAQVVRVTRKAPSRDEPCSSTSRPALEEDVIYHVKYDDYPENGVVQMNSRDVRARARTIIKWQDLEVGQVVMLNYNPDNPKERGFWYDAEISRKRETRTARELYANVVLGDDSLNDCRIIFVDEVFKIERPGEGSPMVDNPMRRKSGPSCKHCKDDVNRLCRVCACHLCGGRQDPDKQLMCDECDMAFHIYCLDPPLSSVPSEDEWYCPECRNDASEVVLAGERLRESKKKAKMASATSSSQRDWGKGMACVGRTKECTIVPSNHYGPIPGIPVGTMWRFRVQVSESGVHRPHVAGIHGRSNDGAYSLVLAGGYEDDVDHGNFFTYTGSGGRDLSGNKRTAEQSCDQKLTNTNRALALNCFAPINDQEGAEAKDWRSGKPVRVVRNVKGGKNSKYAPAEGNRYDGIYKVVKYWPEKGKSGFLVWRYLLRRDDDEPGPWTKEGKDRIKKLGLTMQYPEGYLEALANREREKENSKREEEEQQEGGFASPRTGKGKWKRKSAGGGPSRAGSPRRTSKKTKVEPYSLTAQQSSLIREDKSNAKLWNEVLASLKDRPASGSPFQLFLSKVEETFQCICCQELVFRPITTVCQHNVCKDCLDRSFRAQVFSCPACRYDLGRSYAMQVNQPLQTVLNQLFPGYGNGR
MBD2 inh: blocks human MBD2 binding to methylated DNA | Q9UBB5 | TR-FRET, MBD2 binding to methylated oligonucleotide | inhibition, % at 4.4 µM | 370,000 tested, 0.31% active; in the data active = inhibition above about 13%
PG9 binder: PG9 antibody binding by small molecule. AID 624416. inhibition, % at 6.7 µM. TR-FRET gp120-PG9 antibody binding. 360,000 tested, 0.43% active; in the data active = inhibition above about 8.5%
DNMT1 interf DR: shows spectral interference in the DNMT1 beacon assay | 200 tested, under 10 active | IC50, µM | shares compounds with DNMT1 block | molecular beacon fluorescence, spectral interference counter-screen; call rule not given here
DNMT1 confirm: DNMT1 inhibition confirmation, single concentration; 2,300 tested, 8% active; shares compounds with DNMT1 block; inhibition, % at 10 µM; AID 602385; DNMT1 molecular beacon HinP1I cleavage, fluorescence;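 active = average inhibition of at least 30% in the single-concentration confirmation test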
Beacon interf: shows spectral interference in the DNMT1 beacon assay. shares compounds with DNMT1 block. DNMT1 molecular beacon spectral interference counterscreen, fluorescence 485/520. activation (fluorescence interference), % at 10 µM. 2,300 tested, 1% active;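 active = activation of at least 30% at 10 µM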;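 also: DNMT1 catalytic domain with a HinP1I cleavage step and a FAM/dabcyl DNA beacon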
Active calls of the source: *; · = no result shown. An excerpt weighted towards active compounds, which were near 3.5% of everything screened.

SMILES	LEDGF integ inh	DNMT1 block	rCAG binder	UHRF1 MBD2 ctr	MBD2 inh	PG9 binder	DNMT1 confirm	Beacon interf	others
O=S(=O)(Nc1c(S(=O)(=O)c2ccccc2)c2nc3ccccc3nc2n1C1CCCCC1)c1ccccc1	33*	67*	13	8	2	5	46*	-7	DNMT1 interf DR=>99
Cc1n[nH]c(=O)nc1N/N=C/c1ccc(O)c([N+](=O)[O-])c1	-3	73*	0	-2	3	-5	0	1
COc1ccc(/C=c2\sc3nc(-c4ccccc4OC)nn3c2=O)c(OC)c1	0	71*	10	-3	-3	-2	0	-8
COc1ccc(/C=C/c2c(-c3ccc(OC)cc3)sc3ccc(N4CCOCC4)cc23)cc1	·	-7	·	·	·	·	·	·
CC(=O)NC(CC(=O)NC(C)c1ccc(Cl)cc1Cl)c1ccccc1 (stereo not given)	2	68*	-2	1	-2	-1	0	2
Cc1ccc(-c2[nH]ncc2/C=N/n2c(COc3ccccc3C)nc3ccccc3c2=O)cc1	1	70*	10	0	0	1	0	-2
COC(=O)C1=COC(OC2OC(CO)C(O)C(O)C2O)C2C(C)CC(=O)C12 (stereo not given)	0	74*	0	7	-7	0	2	2
CCc1c(Cl)nc(N)nc1Nc1ccccc1C	3	75*	2	-3	1	-2	1	2
O=C(Nc1ccc2oc(-c3ccccc3F)nc2c1)c1ccc([N+](=O)[O-])o1	2	108*	-2	-1	-2	0	6	-5
COc1cccc(CN2CCNC(=O)C2CC(=O)N(C)CCC2CCOCC2)c1OC (stereo not given)	0	-6	-5	-2	-1	-3	·	·
COc1cc(-c2ccc3oc(-c4ccsc4)cc(=O)c3c2)cc(OC)c1OC	-1	-9	8	-3	1	-1	·	·
O=c1nc2ccc(Cl)cn2c2ccc(S(=O)(=O)N3CCOCC3)cc12	-2	1	12	-3	-5	0	·	·
CN(CC(=O)NCc1ccco1)CC(=O)Nc1ccc(F)c(F)c1F	1	-5	2	0	-2	0	·	·
O=C(O)CCc1ccc(S(=O)(=O)Nc2cc(C(F)(F)F)ccc2N2CCCC2)cc1	4	53*	21	6	-3	0	76*	-2	DNMT1 interf DR=>99
C=CCOC(=O)C1=C(C)N=c2s/c(=C3\C(=O)N(CC(=O)O)c4ccccc43)c(=O)n2C1c1ccc(OC)cc1 (stereo not given)	2	4	12	1	1	0	·	·
O=C(c1cccc(Cl)c1)N1CCN(Cc2ccc3c(c2)OCO3)CC1	-6	90*	-10	6	3	-1	2	2
CC(C)OCCCNC(=O)CN1C(=O)CSc2ccc(S(=O)(=O)N3CCCCC3)cc21	-1	69*	-4	3	1	-1	8	-2
COc1ccccc1/C=C/C=N/NC(=O)c1cc(-c2ccco2)[nH]n1	3	61*	14	-1	-7	-7	14	2
COc1ccc(C(=O)N2CCCC(O)C2)cc1OC1CCN(C(C)C)CC1 (stereo not given)	-5	0	-6	6	5	0	·	·
Cc1ccc([C@H]2C[C@H](n3cc(C4CC4)nn3)[C@@H](O)CN2C(=O)C2CCCCC2)cc1	2	4	1	1	3	-1	·	·
COc1cc(C(=O)Nc2nc(-c3ccc(Cl)cc3)c(C)s2)ccc1OCC(=O)Nc1ccc(F)cc1	-1	25	3	-3	1	0	·	·
C=C(C)[C@@H]1CC[C@]2(C(=O)O)CC[C@]3(C)[C@H](CC[C@@H]4[C@@]5(C)CC[C@H](O)C(C)(C)[C@@H]5CC[C@]43C)[C@@H]12	-6	53*	3	2	2	0	2	-14
O=C(NCc1cccc(Cl)c1)c1ccc(-n2cncn2)c2ccoc12	-2	0	4	2	1	1	·	·
Cc1ccc(CC(=O)N(Cc2ccccc2)c2ccccn2)cc1	0	0	-4	1	2	-2	·	·
Cc1ccc(S(=O)(=O)N2CCC(C(=O)OCC(=O)N3CC(C)CC(C)C3)CC2)cc1C (stereo not given)	-5	-2	-4	3	6	0	·	·
SMILES	LEDGF integ inh	DNMT1 block	rCAG binder	UHRF1 MBD2 ctr	MBD2 inh	PG9 binder	DNMT1 confirm	Beacon interf	others
COC(=O)CC1OCC=C2CN3CCC45C6=CC(=O)C(=O)C([N+](=O)[O-])=C6NC4C1C2CC35 (stereo not given)	-3	85*	6	20	16*	-4	53*	-10	DNMT1 interf DR=>99
O=C(N=Nc1c(O)n(Cc2ccccc2)c2ccccc12)c1cc2ccccc2cc1O	0	82*	10	-1	0	-3	2	-8
CC(OC(=O)c1ccc(S(C)(=O)=O)c([N+](=O)[O-])c1)C(=O)NC1C2CC3CC(C2)CC1C3 (stereo not given)	0	1	4	1	0	1	·	·
[O-][n+]1c2ccccc2[n+]([O-])c2cc(O)ccc21	3	56*	7	-7	-6	-53	2	1
CCN(CC)S(=O)(=O)c1cccc(C(=O)N[C@H](C(=O)NC2=NCCS2)C(C)C)c1	5	66*	0	0	-8	0	-1	2
CC(=O)Nc1ccc(S(=O)(=O)N(C)CC(=O)Nc2nc3ccccc3[nH]2)cc1	-1	0	1	-1	3	1	·	·
O=C(CSc1nccc(=O)[nH]1)NCc1ccco1	2	77*	6	34*	2	-1	3	0
CCOc1cccc2cc(-c3nnc(NCc4ccc5c(c4)OCO5)s3)c(=O)oc12	-1	70*	0	-5	1	2	0	-5
COC(=O)c1cc(C)nc2c1c(C)nn2-c1ccccc1	0	2	1	1	5	0	·	·
CCN(CC)S(=O)(=O)c1ccc(N2CCOCC2)c(NC(=O)c2ccccc2)c1	2	-2	-2	-1	0	-1	·	·
CC(=O)Nc1cc(=O)c2cccnc2[nH]1	-4	63*	4	6	2	3	16	7
O=C(Nc1ccc2c(c1)OCO2)c1cc2ncc(Br)cn2n1	1	59*	7	1	2	2	0	-2
COc1ccccc1C1C2=C(CC(C)(C)CC2=O)N(CC(=O)O)C2=C1C(=O)CC(C)(C)C2	-1	52*	-3	0	6	-1	7	9
CCOC(=O)N1CCN(Cc2nc(CC3CC3)no2)CC1	-7	82*	-6	-1	0	-4	3	3
